Holding throughout (design): scale not given: direction of the effect not stated beside the values
Test [1] has as its target Protein translocase subunit SecA (Escherichia coli (strain K12)) (UniProt P10408). The experiment in a line: Assay to Identify E. coli SecA ATPase Inhibitors. Format: functional. Particulars: 30 µM.
In test [2] the target is T1, Ubiquitin-activating enzyme e1, putative (Leishmania donovani (strain BPK282A1)) (UniProt E9BSI1).
T1 sequence (whole entry): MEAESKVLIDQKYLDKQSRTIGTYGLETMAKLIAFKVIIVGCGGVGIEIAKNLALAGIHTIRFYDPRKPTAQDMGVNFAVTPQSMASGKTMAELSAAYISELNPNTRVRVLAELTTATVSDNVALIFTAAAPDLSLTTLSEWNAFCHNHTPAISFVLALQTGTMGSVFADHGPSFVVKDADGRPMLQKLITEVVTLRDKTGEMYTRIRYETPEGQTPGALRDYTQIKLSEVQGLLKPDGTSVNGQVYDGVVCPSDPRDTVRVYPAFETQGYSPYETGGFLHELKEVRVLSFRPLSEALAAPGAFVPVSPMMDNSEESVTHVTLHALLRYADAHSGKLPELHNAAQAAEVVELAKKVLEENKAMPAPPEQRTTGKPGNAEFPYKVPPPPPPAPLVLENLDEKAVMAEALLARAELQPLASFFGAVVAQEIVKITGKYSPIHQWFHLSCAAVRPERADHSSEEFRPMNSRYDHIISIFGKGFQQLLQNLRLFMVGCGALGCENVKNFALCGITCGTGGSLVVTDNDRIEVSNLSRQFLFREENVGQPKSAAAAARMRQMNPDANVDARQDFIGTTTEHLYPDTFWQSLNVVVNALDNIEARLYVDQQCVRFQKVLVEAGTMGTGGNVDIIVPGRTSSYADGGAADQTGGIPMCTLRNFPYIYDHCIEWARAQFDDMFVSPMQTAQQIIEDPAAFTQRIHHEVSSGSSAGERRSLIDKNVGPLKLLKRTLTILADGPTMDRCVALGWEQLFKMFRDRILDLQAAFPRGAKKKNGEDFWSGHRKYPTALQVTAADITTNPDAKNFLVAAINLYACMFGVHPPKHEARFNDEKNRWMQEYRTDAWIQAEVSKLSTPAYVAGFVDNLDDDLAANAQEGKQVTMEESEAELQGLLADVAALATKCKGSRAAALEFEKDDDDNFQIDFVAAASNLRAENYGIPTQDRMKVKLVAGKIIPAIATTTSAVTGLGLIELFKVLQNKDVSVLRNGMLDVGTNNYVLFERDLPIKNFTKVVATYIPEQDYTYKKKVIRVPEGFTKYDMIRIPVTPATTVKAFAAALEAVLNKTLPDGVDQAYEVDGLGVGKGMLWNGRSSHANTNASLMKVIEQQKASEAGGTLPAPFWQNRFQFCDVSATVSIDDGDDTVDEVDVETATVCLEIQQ
The test is described as follows: Leishmania donovani Ubiquitin Activating Enzyme (LdE1). Format: functional. Particulars: 30 µM.

For test [3], the target named is Sialic acid-binding Ig-like lectin 9 (Homo sapiens) (UniProt Q9Y336). The test is described as follows: Hs-Siglec9 ALPHAscreen SOP 20170721. Particulars: 10 µM.
Another test has as its system Trypanosoma cruzi. The test is described as follows: Trypanosoma cruzi phosphomannomutase and mannose-1-phosphate guanylyltransferase assay. Format: functional. Particulars: 10 µM.
Test [4] addresses T2, Arginase-2, mitochondrial (Homo sapiens) (UniProt P78540).
T2 sequence (whole entry): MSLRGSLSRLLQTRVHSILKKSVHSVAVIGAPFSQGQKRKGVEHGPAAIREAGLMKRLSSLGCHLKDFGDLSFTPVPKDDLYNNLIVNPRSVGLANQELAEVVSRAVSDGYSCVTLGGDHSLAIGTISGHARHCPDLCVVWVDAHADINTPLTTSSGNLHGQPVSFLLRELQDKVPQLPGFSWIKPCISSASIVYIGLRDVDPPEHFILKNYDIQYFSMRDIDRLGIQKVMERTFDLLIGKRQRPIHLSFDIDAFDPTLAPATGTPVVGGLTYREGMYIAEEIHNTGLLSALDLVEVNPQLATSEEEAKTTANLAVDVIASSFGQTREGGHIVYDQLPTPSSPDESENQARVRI
The test is described as follows: in vitro enzyme assay to detect the production of urea directly proportional to the activity of Arginase II. Note: in the data most compounds retested in dose-response had high values. Format: functional. The note with it: 33.3 µM.

Test [5] addresses T3, Proteasome subunit beta (Trypanosoma cruzi) (UniProt O96673).
T3 sequence (whole entry): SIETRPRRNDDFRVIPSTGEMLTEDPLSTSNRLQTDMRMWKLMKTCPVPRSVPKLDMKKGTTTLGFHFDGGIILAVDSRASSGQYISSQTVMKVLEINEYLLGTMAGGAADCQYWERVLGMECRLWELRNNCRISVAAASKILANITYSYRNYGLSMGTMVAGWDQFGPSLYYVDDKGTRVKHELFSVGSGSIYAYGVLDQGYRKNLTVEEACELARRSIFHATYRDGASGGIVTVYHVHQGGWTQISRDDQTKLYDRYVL
The test is described as follows: Trypanosoma cruzi proteasome chymotrypsin-like activity (TcProtChymo) assay. Note: in the data most compounds retested in dose-response had high values. Format: functional. Particulars: 9.37 µM.

The species named for another test is Homo sapiens. The experiment in a line: To identify inhibition of the IFN signalling (Jak-Stat) pathway via expression of an eGFP reporter gene under the control of an IFN-stimulated response element (ISRE) containing MxA promoter. Particulars: 30 µM. Format: functional. (In general: Reporter assays use an easily measured gene product as a stand-in for the process of interest.)

Test [6] has as its target T4, Tyrosyl-tRNA synthetase, putative (Trypanosoma cruzi (strain CL Brener)) (UniProt Q4DSP6).
T4 sequence (whole entry): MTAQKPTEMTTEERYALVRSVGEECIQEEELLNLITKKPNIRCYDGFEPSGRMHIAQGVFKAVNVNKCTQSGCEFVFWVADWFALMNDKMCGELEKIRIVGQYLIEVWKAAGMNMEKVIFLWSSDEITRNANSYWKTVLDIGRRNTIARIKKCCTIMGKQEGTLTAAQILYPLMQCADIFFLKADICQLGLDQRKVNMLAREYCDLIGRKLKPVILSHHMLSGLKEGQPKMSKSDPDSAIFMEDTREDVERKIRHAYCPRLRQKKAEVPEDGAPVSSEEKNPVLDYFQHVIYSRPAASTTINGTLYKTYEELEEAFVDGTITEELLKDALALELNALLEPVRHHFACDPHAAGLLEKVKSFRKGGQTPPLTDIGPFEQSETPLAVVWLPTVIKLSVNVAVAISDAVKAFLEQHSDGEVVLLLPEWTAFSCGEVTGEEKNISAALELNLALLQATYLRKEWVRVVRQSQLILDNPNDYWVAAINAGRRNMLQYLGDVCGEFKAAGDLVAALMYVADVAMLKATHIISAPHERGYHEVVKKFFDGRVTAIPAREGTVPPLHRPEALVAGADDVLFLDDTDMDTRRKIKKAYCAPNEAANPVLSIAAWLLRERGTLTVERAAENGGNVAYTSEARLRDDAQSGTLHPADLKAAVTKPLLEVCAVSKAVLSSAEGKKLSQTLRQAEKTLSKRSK
The test is described as follows: Trypanosoma cruzi tyrosyl tRNA synthetase (TcYRS) _High Tyrosine SOP. Note: in the data most compounds retested in dose-response had high values. Format: functional. The note with it: 30 µM.

In test [7] the target is T4, Tyrosyl-tRNA synthetase, putative (Trypanosoma cruzi (strain CL Brener)). The experiment in a line: Trypanosoma cruzi tyrosyl tRNA synthetase (TcYRS) SOP. Format: functional. The note with it: 30 µM.
In test [8] the target is Chromo domain-containing protein 1 (Saccharomyces cerevisiae (strain ATCC 204508 / S288c) (Baker's yeast)) (UniProt P32657). The experiment in a line: ScCHD-1 Enzyme Inhibition Assay. Note: in the data most compounds retested in dose-response had high values. Format: functional. Particulars: 30 µM.

For part of these data: Potency and affinity values are given separately.

The values below come from ChEMBL document CHEMBL3988442, “University of Dundee, Small-Polar-MMV Screening Library” (2021).

Chain of Protein translocase subunit SecA (Escherichia coli (strain K12)) (P10408 whole entry): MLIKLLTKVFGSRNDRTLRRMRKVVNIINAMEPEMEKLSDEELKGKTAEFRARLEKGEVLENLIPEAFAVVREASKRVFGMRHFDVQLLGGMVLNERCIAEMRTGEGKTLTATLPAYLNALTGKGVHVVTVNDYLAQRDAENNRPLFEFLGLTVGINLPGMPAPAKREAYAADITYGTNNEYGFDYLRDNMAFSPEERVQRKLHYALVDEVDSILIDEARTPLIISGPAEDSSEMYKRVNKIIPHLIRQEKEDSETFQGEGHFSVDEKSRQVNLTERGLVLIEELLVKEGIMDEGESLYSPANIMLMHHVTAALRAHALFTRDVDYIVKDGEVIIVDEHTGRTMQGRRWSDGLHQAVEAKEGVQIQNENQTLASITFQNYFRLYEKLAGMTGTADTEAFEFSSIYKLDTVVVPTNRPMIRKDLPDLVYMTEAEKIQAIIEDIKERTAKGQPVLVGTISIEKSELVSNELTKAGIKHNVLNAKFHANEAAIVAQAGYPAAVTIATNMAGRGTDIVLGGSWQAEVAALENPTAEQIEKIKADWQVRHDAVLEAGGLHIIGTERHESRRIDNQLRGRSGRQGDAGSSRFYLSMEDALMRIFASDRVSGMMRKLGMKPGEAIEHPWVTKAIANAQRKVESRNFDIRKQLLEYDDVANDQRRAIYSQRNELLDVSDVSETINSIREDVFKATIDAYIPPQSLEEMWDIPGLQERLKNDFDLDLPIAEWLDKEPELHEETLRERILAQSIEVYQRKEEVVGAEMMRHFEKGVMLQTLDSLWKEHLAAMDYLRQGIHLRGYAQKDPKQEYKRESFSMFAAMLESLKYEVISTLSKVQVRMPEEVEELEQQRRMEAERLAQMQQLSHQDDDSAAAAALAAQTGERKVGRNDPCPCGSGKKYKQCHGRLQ
Chain of Chromo domain-containing protein 1 (Saccharomyces cerevisiae (strain ATCC 204508 / S288c) (Baker's yeast)) (P32657 whole entry, the tested form may be a part): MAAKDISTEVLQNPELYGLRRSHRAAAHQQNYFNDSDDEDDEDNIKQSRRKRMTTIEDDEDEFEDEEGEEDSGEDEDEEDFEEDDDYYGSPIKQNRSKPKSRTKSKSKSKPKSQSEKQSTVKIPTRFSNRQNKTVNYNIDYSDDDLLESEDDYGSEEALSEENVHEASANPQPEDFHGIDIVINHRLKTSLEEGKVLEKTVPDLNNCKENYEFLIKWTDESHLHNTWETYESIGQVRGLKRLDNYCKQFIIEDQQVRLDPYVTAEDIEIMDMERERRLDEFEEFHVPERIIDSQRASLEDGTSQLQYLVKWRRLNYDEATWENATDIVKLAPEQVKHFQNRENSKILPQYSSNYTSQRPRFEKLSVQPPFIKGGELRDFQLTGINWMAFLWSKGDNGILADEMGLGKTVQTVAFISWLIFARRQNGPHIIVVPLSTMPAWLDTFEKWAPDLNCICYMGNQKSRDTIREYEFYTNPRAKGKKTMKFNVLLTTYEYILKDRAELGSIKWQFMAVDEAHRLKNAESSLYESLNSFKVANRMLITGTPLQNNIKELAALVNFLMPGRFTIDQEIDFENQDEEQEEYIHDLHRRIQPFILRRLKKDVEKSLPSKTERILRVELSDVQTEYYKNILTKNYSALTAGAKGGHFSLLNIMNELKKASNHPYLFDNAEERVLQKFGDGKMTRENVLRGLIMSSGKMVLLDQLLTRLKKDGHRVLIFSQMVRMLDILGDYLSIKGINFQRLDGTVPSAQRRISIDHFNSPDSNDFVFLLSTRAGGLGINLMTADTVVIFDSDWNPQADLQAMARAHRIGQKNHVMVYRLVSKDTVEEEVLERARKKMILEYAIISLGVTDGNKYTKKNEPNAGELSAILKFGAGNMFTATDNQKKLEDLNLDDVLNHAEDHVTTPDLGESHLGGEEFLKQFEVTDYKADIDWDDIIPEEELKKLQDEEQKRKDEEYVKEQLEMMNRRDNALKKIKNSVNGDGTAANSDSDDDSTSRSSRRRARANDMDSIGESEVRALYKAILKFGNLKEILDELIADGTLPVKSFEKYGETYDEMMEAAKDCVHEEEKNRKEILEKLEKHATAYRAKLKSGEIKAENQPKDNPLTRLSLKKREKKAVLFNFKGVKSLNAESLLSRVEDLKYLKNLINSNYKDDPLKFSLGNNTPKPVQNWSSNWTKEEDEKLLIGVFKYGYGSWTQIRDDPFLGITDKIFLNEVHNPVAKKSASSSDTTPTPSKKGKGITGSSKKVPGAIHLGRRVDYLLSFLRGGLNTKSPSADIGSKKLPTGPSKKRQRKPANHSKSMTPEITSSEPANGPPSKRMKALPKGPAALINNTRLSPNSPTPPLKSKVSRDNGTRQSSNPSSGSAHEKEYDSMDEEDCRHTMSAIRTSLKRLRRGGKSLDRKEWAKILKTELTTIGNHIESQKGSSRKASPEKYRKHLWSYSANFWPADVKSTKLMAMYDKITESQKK
Chain of Sialic acid-binding Ig-like lectin 9 (Homo sapiens) (Q9Y336 whole entry): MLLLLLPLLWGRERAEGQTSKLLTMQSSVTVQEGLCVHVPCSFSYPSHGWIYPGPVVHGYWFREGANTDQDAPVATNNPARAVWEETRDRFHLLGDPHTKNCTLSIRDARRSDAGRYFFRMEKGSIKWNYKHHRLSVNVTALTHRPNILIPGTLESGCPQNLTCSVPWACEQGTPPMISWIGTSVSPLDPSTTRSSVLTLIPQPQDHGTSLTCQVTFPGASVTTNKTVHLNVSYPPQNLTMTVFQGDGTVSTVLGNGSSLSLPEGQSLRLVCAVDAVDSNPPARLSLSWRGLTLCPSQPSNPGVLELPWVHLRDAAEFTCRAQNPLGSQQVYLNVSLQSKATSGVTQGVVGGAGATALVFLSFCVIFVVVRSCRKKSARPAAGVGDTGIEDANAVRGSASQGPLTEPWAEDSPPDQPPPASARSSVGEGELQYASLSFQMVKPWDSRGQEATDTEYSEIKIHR

For `Fc1ccc(-c2n[nH]cc2-c2ccnc(NCCN3CCCC3)n2)cc1`, the Percent Effect is -1.15% in test [1]; 8% in [2]; -4.6% in test [3]; -8.23% in the test with Trypanosoma cruzi; -7.98% in test [4]; 15.3% in test [5]. In addition, the Percent Effect in the test listed under Homo sapiens is 5.44%; in test [6] it was -5.79%; in test [7] it was 0%; in [8] it was -21.2%.
For `Cc1nc(C)c(C(=O)NCCNc2ncccc2C#N)s1`, the Percent Effect in test [1] was -0.152%; in test [2] it was 31.2%; in test [3] it was 1.1%; with Trypanosoma cruzi it was 5.41%; in [4] it was -5.94%; in [5], 18.4%. The Percent Effect in the test listed under Homo sapiens was 7.44%; in test [6] it was 6.86%; in test [7], 28.2%; in [8], -11.7%.
In the case of `Cc1nc(C)n(CC2CCCN2Cc2ccn(-c3ccccc3)n2)n1` (stereo not given), the Percent Effect is 0.0578% in test [1]; -20.8% in [2]; 13.8% in test [3]; 0.933% with Trypanosoma cruzi; -4.3% in test [4]; 4.04% in [5]. For the same molecule, the Percent Effect was 3.86% in the test filed under Homo sapiens, 4.9% in test [6], 16.5% in test [7] and -7.02% in test [8].
For the molecule `CC(C)(O)CN1CCN(C(=O)c2cc(Cl)cc3cccnc23)CC1`, the Percent Effect was -3.15% in test [1]; -5.13% in test [2]; 5.39% in test [3]; 2.54% in the test with Trypanosoma cruzi; 6.15% in [4]; 9.13% in test [5]. Besides, the Percent Effect in the test filed under Homo sapiens was -3.27%; in [6], 2.39%; in test [7], 1.21%; in test [8], -5.6%.
In the case of `COc1c(CNC2CCc3cc(F)ccc32)c(C)nn1C` (stereo not given), the Percent Effect is -0.933% in test [1]; 7.79% in test [2]; 8.9% in test [3]; -0.187% in the test with Trypanosoma cruzi; 5.94% in test [4]; -1.23% in [5]. The Percent Effect is -9.97% in the test listed under Homo sapiens, 3.92% in test [6], 9.41% in test [7] and -0.439% in [8].
In the case of `COc1ncc(C2(O)CCN(Cc3ccccc3O)CC2)c(OC)n1`, the Percent Effect is -3.88% in test [1]; 22.7% in test [2]; 0.188% in test [3]; 1.58% in the test with Trypanosoma cruzi; -3.1% in test [4]; 13.6% in test [5]. The Percent Effect was -5.87% in the test listed under Homo sapiens, 6.35% in [6], 20% in test [7] and -23.4% in [8].
As for `CCOc1ncccc1CNC(=O)Nc1ccc(N(C)C)nc1`, the Percent Effect in test [1] is -5.71%; in [2] it was 2.6%; in test [3], -6.42%; in the test on Trypanosoma cruzi, -9.89%; in test [4], -2.66%; in [5] it was 15.3%. Also, the Percent Effect was 13.9% in the test listed under Homo sapiens, 0.98% in [6], 4.71% in test [7] and -9.6% in test [8].
In the case of `CCOCC1CC2(CCN(C(=O)c3ccccc3F)CC2)CO1` (stereo not given), the Percent Effect is -6.56% in test [1]; 6.49% in test [2]; -7.4% in [3]; -3.41% with Trypanosoma cruzi; -7.29% in test [4]; -0.794% in test [5]. In addition, the Percent Effect was -3.95% in the test filed under Homo sapiens, 2.63% in test [6], 7.69% in [7] and -0.095% in [8].
As for `Cc1ccc([C@@H]2CN(C(=O)c3ccc[nH]3)C[C@H]2NC(=O)C2CC2)cc1`, the Percent Effect in [1] was -2.9%; in test [2], 5.41%; in test [3], 1.4%; in the test with Trypanosoma cruzi, -4.56%; in test [4], -3.85%; in test [5] it was 17.3%. Also, the Percent Effect in the test listed under Homo sapiens was 30.6%; in test [6] it was 2.66%; in test [7], 7.32%; in test [8] it was -6.72%.
Turning to `COC[C@@]12CC[C@@H](N3CCOCC3)C[C@H]1CCN(c1ncccn1)C2`, the Percent Effect in [1] was -6.56%; in [2], 13.5%; in [3], 17.1%; in the test with Trypanosoma cruzi it was 6.5%; in test [4], 19.9%; in test [5], 14.7%. Also, the Percent Effect in the test filed under Homo sapiens was found to be 0.0489%; in [6], 4.79%; in test [7] it was 12.2%; in test [8] it was 88.3%.
`CC(C)CN1C[C@@H]2CN(C(=O)[C@H]3CCCO3)C[C@@H]2C1=O`: the Percent Effect in test [1] is -2.4%; in test [2], 16.9%; in [3], -1.93%; with Trypanosoma cruzi, -7.13%; in test [4], 3.65%; in test [5], 5.06%. In addition, the Percent Effect was 7.85% in the test filed under Homo sapiens, -5.8% in test [6], 12.5% in [7] and -5.7% in [8].
For the molecule `Cc1nn(C)cc1CCC(=O)N1CCCC(n2cncn2)C1` (stereo not given), the Percent Effect in [1] was -2.9%; in test [2] it was 2.67%; in [3] it was 3.45%; in the test with Trypanosoma cruzi, 1.21%; in test [4], 7.98%; in test [5], 2.97%. Also, the Percent Effect was -4% in the test filed under Homo sapiens, 3.68% in [6], 10.3% in test [7] and -4.09% in [8].
